High-throughput results (PubChem)
The list is not random: actives were taken first. Their share in the collection is about 9.6%.
PTEN del growth – growth suppression of PTEN-null HCT116, primary screen, cell-based, CellTiter-Glo; HCT116 PTEN-null viability, 60 h; hits give low values; viability, % at 10 µM; hit rate 1.2% among 140,000;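 active = viability at or below a set limit, 4 SD under the median of all tested compounds, cut at about 3.7% in these data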;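 also: PTEN knockout HCT116 line with beta catenin targeted HCT116 as companion control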
Insulin prom inh – inhibitors of insulin promoter-driven GFP, primary screen, imaging, TRM-6 cells (human fetal islet line), eGFP reporter, cell count. hit rate 0.9% among 130,000. reporter expression induced with tamoxifen. AID 1273, 2008. inhibition, % at 2 µM;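 active = inhibition above the mean plus 3 SD, with well images judged a real hit on visual review, cut at about 60% in these data, passing the limit was not always enough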
bCat KO growth – primary screen for growth suppressors in beta-catenin knockout HCT116 cells (colon tumor, human). HCT116 beta-catenin knockout viability, CellTiter-Glo, 60 h; hits give low values. viability, % at 10 µM. hit rate 1.5% among 140,000. AID 818, 2007;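 active = viability at or under a set limit, the compound median less 4 SD, cut at about 6% in these data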;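 also: 0% = Hyamine 1622 control at 20 µM and 100% = untreated cell control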
Lmaj promast – Leishmania major promastigote growth inhibition, primary screen | Leishmania major promastigotes, resazurin fluorescence viability | inhibition, % at 10 µM | hit rate 9% among 200,000 | AID 1063, 2008; in the data active = inhibition above about 50%;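 also: promastigotes grown with compound for 44 hours at 28 °C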
Insulin prom up – insulin promoter activators in MIN6 cells, imaging, high-content screening, mouse beta cells | MIN6 insulin promoter-GFP reporter; hits give high values | z-score at 5 µM | AID 1625, 2009 | hit rate 0.3% among 190,000;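 active = z-score above 3 at 5 µM with at least 500 cells counted in the well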
Autophagy mod – autophagy modulators in MEF cells, primary screen, imaging, high-content, MEF GFP-LC3; MEF GFP-LC3 puncta imaging; test concentration mostly 10 µM; calls only at 10 µM (by protocol); hit rate 0.98% among 190,000; AID 463193, 2010;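 active = percentage of spot-positive cells more than 3 SD above its plate mean, without a fluorescence outlier flag or 80% toxicity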;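 also: spot-positive cell cutoff set from DMSO-treated cells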
An asterisk follows results filed as active; i = inactive; ? = inconclusive; . = not tested or not shown; + = active, no number.

SMILES	PTEN del growth	Insulin prom inh	bCat KO growth	Lmaj promast	Insulin prom up	Autophagy mod
Cc1ccc(NS(=O)(=O)c2ccc3c(c2)NC(=O)CC(=O)N3)cc1C	.	?	.	-8	-2.2	i
C/C(=N\Nc1nc2ccccc2[nH]1)c1ccc2c(c1)OCCO2	.	.	.	100*	.	i
COc1ccc(C)cc1N(CC(=O)Nc1cccc(N(C)S(C)(=O)=O)c1)S(C)(=O)=O	75	56	75	-1	-0.22	i
Cc1csc(Nc2ccc(C(=O)O)cc2)n1	.	.	.	.	0.09	.
CCCN(CCC)C(=S)NC(=O)c1ccc(Cl)cc1Cl	31	20	30	1	.	i
CCn1c2ccccc2c2cc(NC(=O)CSc3nnc(-c4ccc(OC)c(OC)c4)n3N)ccc21	61	-31	52	95*	-0.93	i
CCOC(=O)CC1COc2ccccc2N1C(=O)c1ccc(F)cc1 (centres undefined)	.	-33	.	-4	0.34	i
O=C(NC1CC2CCCC(C1)N2C(=O)Nc1ccc(Cl)c(C(F)(F)F)c1)C1CC1 (centres undefined)	79	3	78	5	-0.78	i
O=[N+]([O-])c1cc(S(=O)(=O)C(F)(F)F)ccc1N1CCN(c2ccccc2)CC1	66	11	65	68*	-0.61	i
COC(=O)c1sccc1NC(=O)/C=C/c1ccc(Cl)cc1	89	.	80	-7	0.64	i
CCCCOc1ccc(C(=O)N/N=C/c2cn[nH]c2-c2ccc(OC)c(OC)c2)cc1	96	-20	93	7	-0.11	i
O=C(c1cc([N+](=O)[O-])cc([N+](=O)[O-])c1)N(Cc1nnc(-c2ccccc2Cl)o1)C1CC1	.	45	.	82*	0.28	i
COc1ccc(Nc2ccc(N3C(=O)CC(C)C3=O)cc2[N+](=O)[O-])cc1OC (centres undefined)	.	18	.	-7	-0.25	i
CCN(CC)CCCNC(=O)c1cc2c(-c3ccc(Cl)cc3)nn(C)c2s1	1.6*	.	0.8*	100*	0.22	+
O=C(c1ccc(F)cc1)C(CCCCCC(CN1CCOCC1)C(=O)c1ccc(F)cc1)CN1CCOCC1 (centres undefined)	36	-3	43	99*	-1.8	i
S=C(NCCc1ccccc1)NC1CC2CCC(C1)N2Cc1ccccc1 (centres undefined)	.	0	.	94*	.	i
C/C(=N\OC(=O)c1ccc(Br)cc1)c1ccccn1	97	16	99	88*	0.35	i
Cc1ccccc1-n1c(C)cc(/C=N/Nc2ccc([N+](=O)[O-])cn2)c1C	53	-61	58	-3	0.2	+
O=C(COC(=O)c1c2c(nc3ccccc13)CCN(Cc1ccccc1)C2)Nc1c(F)cccc1F	32	-60	37	11	-0.45	?
Cc1ccc(NC(=O)c2ccncc2)cc1S(=O)(=O)N(C)C	102	.	97	-4	1.4	i
COc1ccc(Nc2ccc(N3C(=O)CCCC3=O)cc2[N+](=O)[O-])cc1OC	96	40	83	88*	0.62	i
O=C(c1ccc(-n2cccc2)cc1)N1CCN(Cc2ccccc2)CC1	82	-32	91	75*	.	i
COc1ccc(-c2csc(-c3[nH]cnc3N)n2)cc1	.	-73	.	96*	.	i
Cc1cc(C(=O)CSc2nnc(Nc3ccccc3F)s2)c(C)n1CC1CCCO1 (centres undefined)	88	.	82	23	-1.2	i
CC1(C)CC(NC(=O)c2sc3cc(Cl)ccc3c2Cl)CC(C)(C)N1	.	.	.	101*	-1.2	i
SMILES	PTEN del growth	Insulin prom inh	bCat KO growth	Lmaj promast	Insulin prom up	Autophagy mod
NC(=O)NC(=O)CSc1nnc(-c2ccc(Cl)cc2)n1CC1CCCO1 (centres undefined)	.	15	.	-3	0.18	i
CCC1C(c2ccccc2)N(C)C(c2ccccc2)CC1(O)c1ccccc1 (centres undefined)	.	.	.	53*	-0.79	i
Cc1cccc(NC(=S)NC23CN4CN(CN(C4)C2)C3)c1C	.	43	.	3	-0.64	i
O=C(Nc1ccc2c(c1)nc1n2CCOC1)c1ccco1	109	.	96	-4	0.39	i
S=c1[nH]nc(-c2ccccn2)n1/N=C/c1ccco1	.	.	.	.	0.35	.
C=CC(C)(C)c1[nH]cnc1/C=C1\NC(=O)C(C(C)C)NC1=O (centres undefined)	.	.	.	.	0.42	.
Cc1ccc2nc(NCCCO)[nH]c2c1	96	78*	93	7	.	i
Cc1ccc2nc(C)c(Cl)c(=O)n2c1	96	42	103	-1	-0.47	i
COc1ccc(C(c2nnnn2Cc2ccccc2)N2CCN(c3nc4ccccc4s3)CC2)cc1OC (centres undefined)	61	26	65	100*	1.5	i
CCOCCCNC(=S)N1CCN(Cc2ccc3c(c2)OCO3)CC1	.	.	.	74*	-0.03	i
Cc1cccc2c1NC(=O)C2(c1ccc(O)cc1)c1ccc(O)cc1	64	-31	56	-6	-0.37	i
CCC(C)NC(=O)Cn1cnc([N+](=O)[O-])c1 (centres undefined)	.	-65	.	8	-0.38	i
CCc1ccc2[nH]c(=O)c(C(c3nnnn3Cc3ccccc3)N3CCOCC3)cc2c1 (centres undefined)	90	-108	92	96*	0.17	i
Cc1ccc(C(=O)OCn2ncc(Cl)c(Cl)c2=O)cc1	1.2*	-194	1.0*	101*	?	?
COc1ccc(NC(=O)CSc2nnc(NC(=O)c3ccc(S(=O)(=O)N4CCOCC4)cc3)s2)cc1	87	22	90	76*	-0.11	i
Cc1[nH]c2ccccc2c1N=Nc1cccc(C(=O)O)c1	98	52	103	3	-0.32	i
CC(C)CCNC(=O)C(c1ccco1)N(C(=O)Cn1nnc2ccccc21)c1ccc2c(c1)OCO2 (centres undefined)	3.3*	-117	3.1*	13	0.16	i
CCOC(=O)c1cc2c(=O)n3ccccc3nc2n(C(C)C)c1=NC(=O)c1ccncc1	79	-86	92	52*	-0.26	i
CNC(=O)c1cc2cc(OC)ccc2n1CCN(Cc1ccccc1)Cc1ccccc1	83	-3	66	100*	-0.79	i
Cn1c(=O)c2c(ncn2CC(=O)N/N=C/C=C/c2ccccc2)n(C)c1=O	83	.	85	-6	0.07	i
Cc1nc(N2CCN(C(=O)c3ccco3)CC2)c2c3c(sc2n1)CC(C)CC3 (centres undefined)	.	.	.	12	?	i
CC1CCCCC1n1c(-c2cccnc2)n[nH]c1=S (centres undefined)	.	.	.	-5	-0.4	i
COCCCNC(=O)COc1ccc(Br)cc1Cl	96	-4	99	43	0.16	i
COc1ccc(Nc2nc(N3CCCC3)c3ccccc3n2)cc1	1.9*	7	1.7*	100*	?	i
CC(C)C(=O)NC(c1cccs1)c1cc([N+](=O)[O-])c2cccnc2c1O (centres undefined)	95	.	105	-7	0.16	i
